PubChem BioAssay (NCATS)
Values joined by “and” are separate entries in the source; they are usually repeats but may differ in a detail not shown here. Equal values may be shown once. Records with an inconclusive call do not appear. Where a call stands in place of a potency, no number is given. Active and inactive are the calls of the source. Calls come from the whole dose curve; as a rule, active = well fitted curve in the direction sought with a large enough effect; inconclusive = small, poorly fitted or top-dose-only effect, or another doubt; inactive = no such curve, though single readings can be large; an effect the other way counts as inactive or inconclusive.

Key:
[1] = tested on: Zika virus NS2B-NS3 protease (unlinked complex); test: Primary screen GU Rhodamine qHTS for Zika virus inhibitors: Unlinked NS2B-NS3 protease assay (AID 1347159); note: nearly all actives have a fitted effect of over 60% in size; note: potency is the fitted concentration of half-maximal effect
Procedure, shortened: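 A qHTS format was used, with compound concentrations ranging up to 114 microM. Each compound was preincubated with 25 nM NS2B-NS3 protease, and the substrate was then added at 1.5 microM. Curves were fitted with a 4-parameter Hill model.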

[2] = tested on: Zika virus NS2B-NS3 protease (linked construct); test: Primary screen NINDS Rhodamine qHTS for Zika virus inhibitors (AID 1347160); note: nearly all actives have a fitted effect of over 55% in size; note: potency is the fitted concentration of half-maximal effect
Procedure, shortened: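 Kinetic fluorescence (Ex 480 nm, Em 540 nm) over 15 min with 1.5 microM Rhodamine110 peptide and 25 nM linked protease.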

[3] = target: Calcium and integrin-binding protein 1 (Homo sapiens) (UniProt Q99828); test: Primary qHTS for Identification of Calcium Integrin Binding Protein 1 (CIB1) Competitor (AID 1508620);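 note: GST tagged CIB1 binding a fluorescein labelled alphaIIb integrin peptide tracer; top concentration of the series differs between compounds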
Procedure, shortened: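 Fluorescence polarization competition: CIB1-GST (1 uM final) preincubated with compound 15 min at room temperature, then FITC-labeled alphaIIb peptide (100 nM final) added for another 15 min. Polarization read at Ex 480/Em 540.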

[4] = Primary qHTS for inhibitors of nuclear receptor binding SET domain protein 2 (NSD2) in an isogenic RCH-ACV NSD2 p.E1099K mutant (9B) (AID 1645876); note: nearly all actives have a fitted effect of over 70% in size; note: potency is the fitted concentration of half-maximal effect
[5] = target: Glutathione peroxidase 1 (Homo sapiens) (UniProt P07203); test: Primary qHTS Assay for Inhibitors of Recombinant Selenoprotein Glutathione Peroxidase 1 (GPX1) (AID 1845191); note: nearly all actives have a fitted effect of over 65% in size
Procedure, shortened: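 Recombinant GPX1 (10 nM final) was preincubated with compound for 30 min at room temperature, then reacted with 1 mM GSH, 0.5 mM CHP, 0.5 mM NADPH and 100 nM glutathione reductase; NADPH fluorescence (340/450 nm) was read at 0 and 15 min.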

[6] = target: Phospholipid hydroperoxide glutathione peroxidase GPX4 (Homo sapiens) (UniProt P36969); test: Primary qHTS Assay for Inhibitors of Recombinant Selenoprotein Glutathione Peroxidase 4 (GPX4) (AID 1845192); details: outcome: dose series up to 50 µM unless noted; note: nearly all actives have a fitted effect of over 65% in size
Procedure, shortened: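 GR-coupled readout: 100 nM GR, 1 mM GSH, 0.5 mM NADPH; NADPH fluorescence (ex 340/em 450 nm) read at t=0 and after 15 min RT. GPX4 200 nM, preincubated 30 min with compound; substrate 0.5 mM CHP.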

[7] = target: Luciferin 4-monooxygenase (Photinus pyralis) (UniProt P08659); test: Primary firefly luciferase (FLuc) qHTS assay for identification of artifact compounds. (AID 1845220); note: nearly all actives have a fitted effect of over 60% in size
Procedure, shortened: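 In this counter-screen for luciferase artifacts, test compounds met substrate (10 uM each luciferin and ATP) before 10 nM enzyme started the reaction. Light output was measured 5 min later.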

[8] = Primary fluorescence-based thiol-reactive (MSTI) qHTS assay for identification of artifact compounds. (AID 1845221); note: nearly all actives have a fitted effect of over 65% in size; note: potency is the fitted concentration of half-maximal effect
Procedure, shortened: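 First, 4 uM MSTI in 2% DMSO/PBS pH 7.4 was dispensed; next, compounds were added; then plates sat 1 h at room temperature without light. Finally, emission at 598 nm was recorded.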

[9] = tested on: Nanoluciferase (engineered Oplophorus gracilirostris luciferase); test: Primary Nanoluciferase (NLuc) qHTS assay for identification of artifact compounds. (AID 1845222); note: potency is the fitted concentration of half-maximal effect
Procedure, shortened: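 Using secreted nanoluciferase in S16 culture medium (0.22 um filtered, 1:55 dilution), compounds were preincubated 15 min at RT. Signal was generated with Nano-Glo reagent (1:100) over 5 min.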

C33A = test: Primary qHTS to identify gynecologic anti-cancer compounds using libraries of approved drugs and bioactive compounds (AID 1345084); details: Gynecologic cancer cell panel viability, ATPlite luminescence, 48 h; series mostly up to 57.5 µM; note: nearly all actives have a fitted effect of over 55% in size; note: potency is the fitted concentration of half-maximal effect
Procedure, shortened: (§1)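 48 h compound exposure at 37 C, 5% CO2; five-point qHTS. ATPlite luminescence readout of cell ATP.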

CASKI = test: as above; details: Gynecologic cancer cell panel viability, ATPlite luminescence, 48 h; series mostly up to 57.5 µM
Procedure, shortened: as §1

Es-2 = test: as above; details: Gynecologic cancer cell panel viability, ATPlite luminescence, 48 h; series mostly up to 57.5 µM
Procedure, shortened: as §1

HeLa = test: as above; details: Gynecologic cancer cell panel viability, ATPlite luminescence, 48 h; series mostly up to 57.5 µM
Procedure, shortened: as §1

Hek293T = test: as above; details: Gynecologic cancer cell panel viability, ATPlite luminescence, 48 h, control line for the selectivity index; series mostly up to 57.5 µM
Procedure, shortened: as §1

JEG-3 = test: as above; details: Gynecologic cancer cell panel viability, ATPlite luminescence, 48 h; series mostly up to 57.5 µM
Procedure, shortened: as §1

OV90 = test: as above; details: Gynecologic cancer cell panel viability, ATPlite luminescence, 48 h; series mostly up to 57.5 µM
Procedure, shortened: as §1

PA-1 = test: as above; details: Gynecologic cancer cell panel viability, ATPlite luminescence, 48 h; series mostly up to 57.5 µM
Procedure, shortened: as §1

Tov-21-G = test: as above; details: Gynecologic cancer cell panel viability, ATPlite luminescence, 48 h; series mostly up to 57.5 µM
Procedure, shortened: as §1

Tov112D = test: as above; details: Gynecologic cancer cell panel viability, ATPlite luminescence, 48 h; series mostly up to 57.5 µM
Procedure, shortened: as §1

[10] = Primary qHTS for inhibitors of nuclear receptor binding SET domain protein 2 (NSD2) in an RCH-ACV wild type WT cells (2C) (AID 1645877); note: nearly all actives have a fitted effect of over 70% in size; note: potency is the fitted concentration of half-maximal effect

Sequence of Calcium and integrin-binding protein 1 (Homo sapiens) (Q99828 whole entry, looked up): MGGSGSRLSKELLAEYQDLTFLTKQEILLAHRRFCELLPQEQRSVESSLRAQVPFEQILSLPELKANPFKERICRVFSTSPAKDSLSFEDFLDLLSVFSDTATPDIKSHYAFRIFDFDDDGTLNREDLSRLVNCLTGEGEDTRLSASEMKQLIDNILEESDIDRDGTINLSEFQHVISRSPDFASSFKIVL
Sequence of Glutathione peroxidase 1 (Homo sapiens) (P07203 whole entry, looked up): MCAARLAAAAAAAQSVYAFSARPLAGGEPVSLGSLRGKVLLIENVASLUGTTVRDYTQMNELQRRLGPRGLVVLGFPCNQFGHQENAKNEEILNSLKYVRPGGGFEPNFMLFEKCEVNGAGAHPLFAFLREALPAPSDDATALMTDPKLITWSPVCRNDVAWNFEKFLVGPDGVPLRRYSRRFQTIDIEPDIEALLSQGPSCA
Sequence of Phospholipid hydroperoxide glutathione peroxidase GPX4 (Homo sapiens) (P36969 whole entry, looked up): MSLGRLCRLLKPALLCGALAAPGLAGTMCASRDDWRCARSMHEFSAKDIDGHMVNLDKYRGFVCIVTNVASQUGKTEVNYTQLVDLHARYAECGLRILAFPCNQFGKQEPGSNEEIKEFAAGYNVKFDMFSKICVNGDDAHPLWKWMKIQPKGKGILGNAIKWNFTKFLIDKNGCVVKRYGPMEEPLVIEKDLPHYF

Row | SMILES | Potency [1] | Potency [2] | outcome [3] | Potency [4] | Potency [5] | Potency [6] | Potency [7] | Potency [8] | Potency [9] | Potency (C33A) | Potency (CASKI) | Potency (Es-2) | Potency (HeLa) | Potency (Hek293T) | Potency (JEG-3) | Potency (OV90) | Potency (PA-1) | Potency (Tov-21-G) | Potency (Tov112D) | Potency [10]
1 | Cc1cc(CN)cc(C)c1NC(=O)c1ccc(-c2cc(Cl)ccc2Cl)o1 | inactive | inactive | inactive | 18.3 µM (active) | inactive | inactive | inactive | inactive | inactive | inactive | inactive | inactive | inactive | inactive | inactive | inactive | inactive | inactive | inactive | –
2 | CC1OC2O[C@H]3[C@@H](OCC(O)[C@H]3O)OC(=O)C34CCC(C)(C)CC3C3=CCC5C6(C)CC(O)C(OC7OC(CO)C(O)C(O)C7O[C@@H]7OC[C@H](OC(=O)CC(C)(O)CC(=O)OC1C(OC1OCC(O)C(O)C1O)C2O)[C@@H](O)[C@H]7O)C(C)(CO)C6CCC5(C)C3(C)CC4 (stereo partly drawn) | – | inactive | inactive | 8.93 µM (active) | inactive | inactive | inactive | inactive | inactive | – | inactive | – | inactive | inactive | – | – | – | – | – | 4.47 µM (active)
3 | CC1CCN(c2cc(NC(=O)c3ccccc3)ncn2)CC1 | inactive | inactive | inactive | – | inactive | inactive | inactive | inactive | inactive | inactive | inactive | inactive | inactive | inactive | inactive | inactive | – | inactive | inactive | –
4 | C=CC(=O)N1CCN(C(=O)c2cc(-c3cc(Cl)ccc3Cl)c(Cl)cc2OC)CC1 | inactive | inactive | inactive | 11.5 µM (active) | inactive | inactive | inactive | inactive | inactive | – | inactive | – | – | – | inactive | inactive | inactive | – | – | 8.17 µM (active)
5 | Cc1ccn(-c2cc(Cl)ccc2[C@@H](Oc2cc(-c3ccc(C[C@H](N)C(=O)O)cc3)nc(N)n2)C(F)(F)F)n1 | inactive | 22.4 µM (active) | inactive | – | inactive | – | inactive | inactive | – | inactive | inactive | inactive | inactive | inactive | inactive | inactive | inactive | inactive | inactive | –
6 | Cc1cc(N=Nc2ccc(S(=O)(=O)Nc3ccccn3)cc2)c(N)cc1O | inactive | inactive | – | 8.17 µM (active) | inactive | – | – | 0.597 µM (active) | – | inactive | – | – | 4.47 µM (active) | – | inactive | – | 8.91 µM (active) | – | – | 5.78 µM (active)
7 | Cc1cc(CS(=O)(=O)c2ccccc2)cc(OCc2ccc(CN3CCC[C@@H]3CO)cc2)c1 | – | inactive | inactive | 12.9 µM (active) and 16.6 µM (active) | inactive | inactive | inactive | inactive | inactive | – | inactive | inactive | inactive | – | – | 25.1 µM (active) | – | – | – | 18.3 µM (active) and 14.8 µM (active)
8 | CN(Cc1ccc(C(=O)O)cc1)c1ccc(OCc2c(-c3c(Cl)cccc3Cl)noc2C2CC2)nc1C(F)(F)F | 2 µM (active) | 2.51 µM (active) | inactive | – | – | – | inactive | inactive | inactive | inactive | inactive | inactive | inactive | inactive | inactive | inactive | inactive | inactive | inactive | –
9 | CCCCc1nc(C)c(CC(=S)N(C)C)c(=O)n1Cc1ccc(-c2ccccc2-c2nn[nH]n2)cc1 | – | inactive | inactive | inactive | – | inactive | inactive | inactive | 16.9 µM (active) | inactive | inactive | inactive | inactive | inactive | inactive | inactive | inactive | inactive | inactive | inactive
10 | CC(=O)N1CCN([C@H]2CCN(C(=O)N(C)[C@H](C)c3cc(C(F)(F)F)cc(C(F)(F)F)c3)[C@@H](c3ccc(F)cc3C)C2)CC1 | inactive | inactive | inactive | – | inactive | – | inactive | inactive | inactive | inactive | inactive | inactive | inactive | inactive | inactive | inactive | inactive | inactive | inactive | 14.5 µM (active)
11 | Cn1c(NC[C@@H](N)Cc2ccccc2)nc(-c2ccncc2)c(-c2ccc3ccccc3c2)c1=O | inactive | inactive | inactive | 18.6 µM (active) | inactive | inactive | inactive | inactive | inactive | inactive | inactive | inactive | inactive | inactive | inactive | inactive | inactive | inactive | inactive | 26.3 µM (active)
12 | CC[C@H]1OC(=O)[C@H](C)[C@@H](O[C@H]2C[C@@](C)(OC)[C@@H](O)[C@H](C)O2)[C@H](C)[C@@H](O[C@@H]2O[C@H](C)C[C@H](N(C)C)[C@H]2O)[C@](C)(O)C[C@@H](C)/C(=N/OCOCCOC)[C@H](C)[C@@H](O)[C@]1(C)O | inactive | inactive | inactive | inactive | – | inactive | inactive | inactive | inactive | inactive | inactive | inactive | inactive | inactive | inactive | inactive | inactive | inactive | inactive | –
13 | CN[C@@H]1[C@@H](O)[C@@H](O[C@@H]2[C@@H](O)[C@H](O[C@H]3O[C@@H]([C@@H](C)NC)CC[C@H]3N)[C@@H](N)C[C@H]2N)OC[C@]1(C)O | inactive | inactive | – | inactive | – | inactive | inactive | – | inactive | inactive | inactive | inactive | inactive | inactive | inactive | inactive | inactive | inactive | inactive | inactive
